This excerpt belongs to a sample that is enriched for hits.
CD11b adhes enh: enhancers of CD11b/CD18 adhesion to fibrinogen, primary screen, K562 cells, luminescence | Integrin beta-2 (Homo sapiens) + Integrin alpha-M (Homo sapiens), P05107+P11215 | ATPlite luminescence | activation, % at 10 µM | actives 0.07% (n = 93,000);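 active = 10 µM primary screen giving 50% or more activity, confirmed by 40% or more on retest at that dose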
Target sequence (P05107 whole entry, looked up, other chains not shown): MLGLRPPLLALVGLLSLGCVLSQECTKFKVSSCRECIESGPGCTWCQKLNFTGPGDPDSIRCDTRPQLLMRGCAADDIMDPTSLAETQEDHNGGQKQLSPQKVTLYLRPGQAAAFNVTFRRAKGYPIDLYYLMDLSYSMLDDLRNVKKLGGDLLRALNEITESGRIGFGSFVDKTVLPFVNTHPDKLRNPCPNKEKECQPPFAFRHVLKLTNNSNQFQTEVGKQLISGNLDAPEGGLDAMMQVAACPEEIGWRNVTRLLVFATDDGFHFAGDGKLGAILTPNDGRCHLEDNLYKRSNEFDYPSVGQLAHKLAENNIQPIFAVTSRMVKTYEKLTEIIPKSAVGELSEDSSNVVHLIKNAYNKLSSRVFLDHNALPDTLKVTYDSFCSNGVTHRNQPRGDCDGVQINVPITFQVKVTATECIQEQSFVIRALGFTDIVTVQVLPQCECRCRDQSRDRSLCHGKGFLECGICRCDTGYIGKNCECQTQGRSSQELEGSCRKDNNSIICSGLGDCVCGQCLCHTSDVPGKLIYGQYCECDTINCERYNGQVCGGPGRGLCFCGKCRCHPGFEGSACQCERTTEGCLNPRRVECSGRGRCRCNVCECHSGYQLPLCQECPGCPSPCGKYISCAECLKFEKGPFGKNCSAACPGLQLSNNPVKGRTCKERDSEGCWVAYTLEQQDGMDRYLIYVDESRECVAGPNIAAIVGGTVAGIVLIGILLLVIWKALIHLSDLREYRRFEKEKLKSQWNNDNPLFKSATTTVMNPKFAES
hDAT+cocaine: changed hDAT dopamine uptake under cocaine IC80, either direction, primary screen, cocaine antagonist project, cell-based, LLC-PK1 hDAT, [14C]-dopamine uptake, MLSMR | Sodium-dependent dopamine transporter (Homo sapiens), Q01959 | LLC-PK1 hDAT cells, [14C]-dopamine uptake with cocaine IC80; actives deviate in either direction | B-score at 10 µM | actives 1.3% (n = 110,000);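 active = Z score or B-score, a plate-position-corrected score, falls beyond the plate's 99.7% confidence bounds, in either direction; inactive = both scores lie inside the 99.7% bounds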;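 note: scored against the spread of the other compound wells on the same plate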
PTK2B oligo ant: antagonists of Pyk2 self-association, primary screen, Q293 cells, FERM NanoBiT luminescence, HTS; z-score (the deposit names both 25 µM and 10 µM); active compounds read low; Protein-tyrosine kinase 2-beta (Homo sapiens), Q14289; actives 0.83% (n = 99,000);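 active = Z-score of -3 or lower, scaled per plate to the spread of control and sample wells; inactive = z-score above -3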;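 note: negative z-score means lost luminescence so less FERM oligomerization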
Mac1 fbg inh: inhibitors of CD11b/CD18 adhesion to fibrinogen, primary screen, K562 cells, luminescence; ATPlite luminescence; Mn2+ added to activate the integrin; inhibition, % at 10 µM; actives 0.54% (n = 93,000); AID 1497, 2009;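 active = primary inhibition of 50% or more at 10 µM, then 40% or more on retest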
D1 mod: D1 CRE-luciferase signal change, two-sided – cell-based, HEK293 D1, dopamine EC30, D1 allosteric modulator project, primary screen; dopamine EC30 potentiation; actives deviate in either direction; B-score at 10 µM; actives 5.9% (n = 58,000); AID 641, 2007;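 active = luminescence count or its row- and column-corrected plate score outside the 99.7% band of the plate's sample wells, on either side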
FAK inh: FAK kinase inhibitors, primary screen, biochemical. biochemical FAK kinase activity assay. actives 0.84% (n = 97,000). inhibition, %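 (tested at 7 µM)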. AID 727, 2007. Focal adhesion kinase 1 (Homo sapiens), Q05397; in the data active = inhibition above about 19%;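 note: 0% = DMSO and 100% = reference compound high control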
Numbers without * were called inactive.

How did Cc1ccccc1Oc1cccc(C(=O)/C(C#N)=C/N(C)C)c1 do in these assays?
CD11b adhes enh: -0.7; hDAT+cocaine: -1.38; PTK2B oligo ant: 2.84; Mac1 fbg inh: -5.2; FAK inh: 1.5

What do the screens show for `COc1ccc(-n2c(SCC(=O)N3CCCC3)nc3c([nH]c4ccccc43)c2=O)cc1`?
D1 mod: -0.53

What do the screens show for `Nc1cc2c(cc1C(=O)c1ccccc1)OCCO2`?
CD11b adhes enh: -1.8; hDAT+cocaine: -0.478; PTK2B oligo ant: -0.43; Mac1 fbg inh: 0.1; FAK inh: -1.3

What do the screens show for `COc1ccccc1Nc1nc(-c2sc(NC(=O)CC(C)C)nc2C)cs1`?
CD11b adhes enh: -0.5; hDAT+cocaine: 2.73*; Mac1 fbg inh: 16.8; FAK inh: 5.3

What do the screens show for `S=C(Nc1ccccc1Oc1ccccc1)Nc1cccc(Cl)c1Cl`?
CD11b adhes enh: -7.4; Mac1 fbg inh: 97.9

How did [2H]c1c([2H])c([2H])c(-c2nc(N3CCCCCC3)sc2C(=O)c2ccccc2)c([2H])c1[2H] do in these assays?
CD11b adhes enh: 1.1; hDAT+cocaine: -0.727; PTK2B oligo ant: -0.3; Mac1 fbg inh: -2.5; FAK inh: -9.4

What do the screens show for `Cc1cc(N2CCN(c3ccccc3)CC2)nc(-c2ccccc2)n1`?
CD11b adhes enh: 1.8; hDAT+cocaine: -0.63; PTK2B oligo ant: -0.38; Mac1 fbg inh: 13.1; D1 mod: 0.365; FAK inh: 6.4

What do the screens show for `O=C(c1cccc(S(=O)(=O)N2CCCCC2)c1)N1CCN(S(=O)(=O)c2ccc(F)cc2)CC1`?
CD11b adhes enh: -1.1; PTK2B oligo ant: 1.57; Mac1 fbg inh: -17.5; FAK inh: 0.9

What do the screens show for `COc1ccc(Nc2ccc3nnc(-c4ccc(Br)cc4)n3n2)cc1`?
CD11b adhes enh: -1.9; hDAT+cocaine: -0.139; Mac1 fbg inh: 0.2; FAK inh: -4.5

How did C=CCSc1nnc(-c2ccc(Cl)cc2Cl)o1 do in these assays?
CD11b adhes enh: -6.5; PTK2B oligo ant: -0.38; Mac1 fbg inh: 9.4; D1 mod: -1.42; FAK inh: -0.4

How did COc1ccccc1NC(=O)CN1CCN(CC(=O)Nc2ccc3c(c2)OCO3)CC1 do in these assays?
CD11b adhes enh: -2.3; hDAT+cocaine: -4.29*; PTK2B oligo ant: 0.71; D1 mod: 0.192

How did CC1(C)C=C(c2ccc(O)cc2)CC(C)(C)N1 do in these assays?
CD11b adhes enh: -1.7; hDAT+cocaine: -0.339; PTK2B oligo ant: -0.09; Mac1 fbg inh: 2.8; D1 mod: 0.326; FAK inh: -6.8

How did CC(C)[C@H](NC(=O)OC(C)(C)C)C(=O)N/N=C/c1cccc2nccnc12 do in these assays?
CD11b adhes enh: -0.6; hDAT+cocaine: 0.0641; PTK2B oligo ant: -0.14; Mac1 fbg inh: 0.2; FAK inh: 0.6

What do the screens show for `CCCC(=O)Nc1ccc(-c2nc3cc(C)ccc3o2)cc1`?
CD11b adhes enh: 33.4; hDAT+cocaine: 0.309; PTK2B oligo ant: -0.46; Mac1 fbg inh: 41.4; D1 mod: -5.1*; FAK inh: 0.9

How did Cc1ccc(NC(=O)CS(=O)Cc2nc(-c3ccc(C)cc3)oc2C)cc1 (configuration not stated) do in these assays?
CD11b adhes enh: 2.2; hDAT+cocaine: 0.344; Mac1 fbg inh: -12.6; FAK inh: -5.0

Results for CC(C)OC(=O)c1cc2c(ccn2C)n1CC(=O)N1CCC(Cc2ccccc2)CC1 ?
hDAT+cocaine: 2.23*; PTK2B oligo ant: 0.09; FAK inh: -0.1

Results for COc1ccc(NC(=O)CSC2CC(=O)N(c3ccc4c(c3)OCCO4)C2=O)cc1 (configuration not stated) ?
CD11b adhes enh: 0.3; hDAT+cocaine: 1.01; PTK2B oligo ant: 0.35; Mac1 fbg inh: -7.5; D1 mod: 1.24

How did CCN(CC)c1ccc(C(=O)OCc2cc(=O)oc3cc(O)ccc23)cc1 do in these assays?
hDAT+cocaine: 0.0687; PTK2B oligo ant: -3.11*; FAK inh: -1.5

Results for Cc1ccc(NC(=O)c2ccc(-c3nn(C)c(=O)c4ccccc34)cc2)cc1 ?
CD11b adhes enh: -2.8; hDAT+cocaine: 0.836; PTK2B oligo ant: -0.81; Mac1 fbg inh: 5.6; FAK inh: -1.9

What do the screens show for `COc1ccc(C2CC(=O)C3=C(C2)Nc2ncnn2C3c2ccccc2C)c(OC)c1` (configuration not stated)?
CD11b adhes enh: -1.0; hDAT+cocaine: -1.01; PTK2B oligo ant: -3.59*; Mac1 fbg inh: -8.7; D1 mod: -0.695

What do the screens show for `O=C(c1cccc(Br)c1)N1CCN(C(=O)c2cccc(Br)c2)CC1`?
hDAT+cocaine: 2.18*; PTK2B oligo ant: 0.29; FAK inh: -2.5

How did Cn1c(C(=O)N2CCCCCC2)cc2c(=O)n(C)c3ccccc3c21 do in these assays?
CD11b adhes enh: 3.6; hDAT+cocaine: 0.951; Mac1 fbg inh: -5.4; D1 mod: 0.354; FAK inh: 13.7

How did COc1ccc(N=CC2=C(Nc3ccc(OC)cc3)c3c(C)nn(-c4ccccn4)c3CC2)cc1 do in these assays?
hDAT+cocaine: -0.002; FAK inh: 20.3*

How did CCN(CC)S(=O)(=O)c1ccc2oc(Nc3ccc4c(c3)OCCO4)nc2c1 do in these assays?
CD11b adhes enh: -3.9; hDAT+cocaine: -0.087; PTK2B oligo ant: -3.53*; Mac1 fbg inh: 5.6; FAK inh: 1.4

How did CC(=O)Nc1sc(NC(=O)c2ccc(C)cc2)nc1-c1cccs1 do in these assays?
hDAT+cocaine: -2.74*; PTK2B oligo ant: -0.38; FAK inh: -3.6

What do the screens show for `COc1cc(-c2nnc(COc3ccc4ccccc4c3)o2)cc(OC)c1OC`?
PTK2B oligo ant: -0.68; D1 mod: 0.502; FAK inh: 1.2

What do the screens show for `COC(=O)c1ccc(COC(=O)CCc2nc(-c3ccccc3)c(-c3ccccc3)o2)cc1`?
CD11b adhes enh: 1.6; hDAT+cocaine: 0.0259; PTK2B oligo ant: 0.13; Mac1 fbg inh: -25.6; FAK inh: 2.2

Results for COc1ccc(OC)c(S(=O)(=O)N2CCC(C(=O)N3CCc4ccccc4C3)CC2)c1 ?
CD11b adhes enh: 6.5; hDAT+cocaine: -1.64; PTK2B oligo ant: -0.05; Mac1 fbg inh: -5.7; D1 mod: -1.44; FAK inh: 1.3

What do the screens show for `Cn1cc(C(=O)c2ccccc2)cc1-c1nc2ccccc2n1C`?
CD11b adhes enh: 3.1; hDAT+cocaine: 2.6*; PTK2B oligo ant: -0.05; Mac1 fbg inh: -9.6; D1 mod: -0.0185; FAK inh: 0.3

Results for N#CC1=C(N)NC(SCC(=O)Nc2ccc(Br)cc2)=C(C#N)C12CCCCC2 ?
CD11b adhes enh: -8.7; hDAT+cocaine: -1.81; PTK2B oligo ant: -1.64; Mac1 fbg inh: 82.6*; FAK inh: 2.4
